± gives the standard deviation of the averaged measurements. The full ranking holds about 33,000 sequences; the median of “E-score (dimensionless, -0.5 to 0.5)” is about -0.049, and the highest 2% start at about 0.37. The entries come from a sample that favours the highest values as a whole.
These sequences were tested on T1, PmTbr T-box DNA-binding domain (GST fusion) (assay: PBM E-score of 8-mer (E-score (dimensionless, -0.5 to 0.5)); Tbr is Tbrain of the sea star Patiria miniata (Pm) or the sea urchin Strongylocentrotus purpuratus (Sp); higher = stronger binding preference). Details: the construct has about 5 more residues each side.
T1 sequence: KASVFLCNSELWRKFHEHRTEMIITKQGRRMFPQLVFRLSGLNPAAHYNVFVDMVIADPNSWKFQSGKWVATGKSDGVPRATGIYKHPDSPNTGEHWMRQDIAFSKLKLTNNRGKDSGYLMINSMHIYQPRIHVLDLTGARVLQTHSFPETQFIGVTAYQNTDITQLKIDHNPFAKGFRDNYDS
Description: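 Universal protein-binding microarray (Agilent AMADID 016060, 60-bp probes with a 35-bp variable region) incubated with 200 nM GST-fused Patiria miniata Tbr T-box DNA-binding domain (residues 272-466) in PBS pH 7.5. Scored for every ungapped 8-mer (given with its reverse complement) by the Universal PBM Analysis Suite as E-score (modified Wilcoxon-Mann-Whitney enrichment, range -0.5 to 0.5; >0.45 counts as bound) and Z-score of median probe intensity. Two replicate arrays (datasets 1 and 2).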
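Also: 200 nM protein in PBS on universal arrays averaged over duplicate arrays.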

| Sequence | PBM E-score of 8-mer |
| --- | --- |
| AACACCAC | 0.3719 ± 0.0024 |
| CAATGGAA | -0.144 ± 0.028 |
| GAGTTGCC | 0.0293 ± 0.068 |
| CCTTCTCC | -0.0679 ± 0.015 |
| CGTGTTTA | 0.0204 ± 0.033 |
| AATGATCG | -0.0804 ± 0.013 |
| ACGGTGCT | 0.164 ± 0.072 |
| CACCTCCG | 0.447 ± 0.0095 |
| CGAAGATC | -0.07 ± 0.0097 |
| GACGTCTC | -0.235 ± 0.013 |
| ATGTTAGA | -0.236 ± 0.027 |
| ATTTCACG | 0.319 ± 0.026 |
| AACCTCTG | -0.151 ± 0.032 |
| AACAGGTA | 0.126 ± 0.015 |
| ACTCGCAC | 0.4 ± 0.0077 |
| AGAGCATC | -0.226 ± 0.1 |
| AGACGCTG | -0.078 ± 0.052 |
| CATAACAC | 0.42 ± 0.0089 |
| ATGTCCGG | -0.174 ± 0.071 |
| CGCCGCAA | -0.0674 ± 0.0034 |
| ACTAAACT | -0.221 ± 0.1 |
| CGTGTCCA | 0.00534 ± 0.099 |
| ACTTGTAA | 0.0472 ± 0.082 |
| ACGGTGTC | 0.26 ± 0.076 |
| CTGAGAAC | -0.052 ± 0.016 |
| AAGGTGCC | 0.405 ± 0.0071 |

| Sequence | PBM E-score of 8-mer |
| --- | --- |
| ATGACACC | 0.463 ± 0.0098 |
| AGTTAGGG | -0.128 ± 0.021 |
| GCACAGCC | -0.192 ± 0.031 |
| AAGGTGAG | 0.452 ± 0.0046 |
| GTGTCAAA | 0.448 ± 0.0094 |
| CTTATGGC | -0.0928 ± 0.041 |
| ACCCCAGT | -0.138 ± 0.1 |
| ACACCAAG | 0.35 ± 0.005 |
| AGTTCGCG | 0.221 ± 0.038 |
| GAACCGTC | -0.07 ± 0.048 |
| ACACCTAG | 0.462 ± 0.0066 |
| CCACCTGG | 0.252 ± 0.0058 |
| AGAGTGAA | 0.0596 ± 0.056 |
| ATCAGGTG | 0.404 ± 0.0092 |
| GGTGAAAA | 0.2007 ± 0.0014 |
| AACGGGGT | -0.136 ± 0.084 |
| ACATATGA | 0.0313 ± 0.063 |
| CTTGTAGC | 0.0941 ± 0.012 |
| CGATTGCC | -0.0231 ± 0.013 |
| ACTTGTGA | 0.411 ± 0.0095 |
| GTATGCCA | -0.0108 ± 0.032 |
| CCAGCTGA | -0.0424 ± 0.022 |
| AACGTGCG | 0.345 ± 0.029 |
| CCTGTCAA | 0.309 ± 0.024 |
| GGTGTGGA | 0.432 ± 0.015 |
| CGTGTGAC | 0.4054 ± 0.0011 |

| Sequence | PBM E-score of 8-mer |
| --- | --- |
| CAGCTTGG | 0.0903 ± 0.044 |
| GCACCCGA | 0.15 ± 0.0018 |
| CCTAAGAC | -0.178 ± 0.094 |
| AGGGTGTC | 0.435 ± 0.014 |
| ATTGGGTC | -0.0189 ± 0.031 |
| ATTATCAG | -0.0355 ± 0.028 |
| AATAACAC | 0.339 ± 0.052 |
| TGTGATAA | 0.406 ± 0.046 |
| CCGACACA | 0.37 ± 0.028 |
| CCACCCTA | 0.0728 ± 0.0043 |
| CCACTTCG | 0.254 ± 0.028 |
| CAGGCTTA | -0.197 ± 0.047 |
| CCGGTGTC | 0.247 ± 0.0031 |
| TGTTAACA | 0.38 ± 0.0039 |
| AGGCGTTC | 0.0817 ± 0.053 |
| CTCGATCA | 0.0196 ± 0.0013 |
| TACTTAGA | 0.0947 ± 0.0054 |
| ACACTCCG | 0.3818 ± 0.0019 |
| AACTTCGA | 0.0686 ± 0.023 |
| GACGATCC | -0.0686 ± 0.12 |
| ACGATAAA | 0.122 ± 0.051 |
| AGGAGGTC | -0.247 ± 0.02 |
| AACACGCT | 0.197 ± 0.011 |
| AGTGTTTG | 0.275 ± 0.036 |
| CCACCTAC | 0.273 ± 0.049 |
| CTGGCACA | 0.241 ± 0.0048 |

| Sequence | PBM E-score of 8-mer |
| --- | --- |
| GGTGCGTA | 0.2616 ± 0.00075 |
| CTCGACAA | 0.131 ± 0.017 |
| CAATGGAC | -0.0519 ± 0.011 |
| CGATCTTA | -0.0203 ± 0.061 |
| CACTTTCG | 0.258 ± 0.004 |
| GAGTGTGC | 0.2606 ± 0.00088 |
| CTGCGAAA | 0.368 ± 0.0074 |
| CTAGGTAA | -0.173 ± 0.055 |
| AACCTTGG | -0.183 ± 0.041 |
| GAAGGTGA | 0.406 ± 0.011 |
| AGACCTAT | -0.2143 ± 0.00038 |
| CGGTGACA | 0.333 ± 0.0054 |
| GACTCGAC | 0.0517 ± 0.016 |
| CAGGTGGC | 0.364 ± 0.018 |
| CCCATTTA | 0.0289 ± 0.005 |
| CCATACTC | 0.0602 ± 0.026 |
| ACCACCTC | 0.341 ± 0.027 |
| AGGAAGGG | -0.28 ± 0.01 |
| ACGGTGCC | 0.158 ± 0.032 |
| ACGCGAAC | 0.203 ± 0.043 |
| GAAGGTGC | 0.439 ± 0.012 |
| CAAGTGAC | 0.325 ± 0.021 |
| ATCATCAC | 0.381 ± 0.008 |
| ACTGTGAC | 0.239 ± 0.026 |
| AAAGGTAA | -0.21 ± 0.041 |
| CACCACAG | 0.131 ± 0.004 |

| Sequence | PBM E-score of 8-mer |
| --- | --- |
| GTCGTTCA | 0.19 ± 0.052 |
| CGTGTTGA | 0.295 ± 0.028 |
| AGGTGCCC | 0.0662 ± 0.046 |
| CACCTCAA | 0.395 ± 0.022 |
| ATACTCCG | -0.00617 ± 0.029 |
| ACACGTGA | 0.292 ± 0.017 |
| CACCCCCG | 0.216 ± 0.014 |
| GATTCACA | 0.38 ± 0.041 |
| ACGCCTGG | 0.236 ± 0.015 |
| ATACCTAA | 0.0416 ± 0.058 |
| AGTCGCAG | 0.0399 ± 0.06 |
| AGTCAAAG | -0.132 ± 0.081 |
| CAAGGTTC | 0.0603 ± 0.055 |
| GATAACAC | 0.4169 ± 0.0014 |
| ACTAGTCA | 0.164 ± 0.044 |
| CCCCTTTC | -0.124 ± 0.061 |
| TGCGAGAA | 0.3906 ± 0.0012 |
| CCTAAGTC | -0.0839 ± 0.0091 |
| CATCTGCC | -0.176 ± 0.007 |
| AAGCGAAT | -0.167 ± 0.0081 |
| GATGACAA | 0.202 ± 0.017 |
| CGAGGTGC | 0.457 ± 0.01 |
| CCTGGCAC | 0.371 ± 0.019 |
| CGTTGACA | 0.405 ± 0.0049 |
| CGCACCGA | 0.0275 ± 0.11 |
| GGGTGAAA | 0.0558 ± 0.043 |

| Sequence | PBM E-score of 8-mer |
| --- | --- |
| CACGTTGG | 0.261 ± 0.0042 |
| AGGAGGTA | -0.0739 ± 0.034 |
| AGTCCTAG | -0.0285 ± 0.042 |
| GGAGATTA | -0.0891 ± 0.063 |
| ACATTACC | -0.144 ± 0.023 |
| CCTTCCAC | 0.0992 ± 0.017 |
| AGGTGCTC | 0.0655 ± 0.042 |
| AACCTACG | -0.21 ± 0.0028 |
| AACACCAT | 0.3887 ± 0.0029 |
| CGTCACCC | 0.373 ± 0.021 |
| ACCGGTCC | -0.276 ± 0.048 |
| AGCAGGTC | 0.0259 ± 0.014 |
| ATGTGTGC | 0.219 ± 0.016 |
| AAACCTTG | -0.132 ± 0.0072 |
| CATAACAA | 0.0483 ± 0.038 |
| AGTGACTA | 0.115 ± 0.011 |
| AGCCGACA | 0.165 ± 0.007 |
| CAGCCAGA | -0.0394 ± 0.019 |
| GGCAACAA | 0.05 ± 0.0035 |
| ATGTGACG | 0.31 ± 0.02 |
| CCCCTCTA | -0.143 ± 0.088 |
| ACTAGCAG | -0.0294 ± 0.074 |
| CACTTGCA | 0.349 ± 0.0093 |
| AGCTTAGC | -0.0359 ± 0.0015 |
| AAGTGACA | 0.458 ± 0.0065 |
| GGAGTGGA | -0.0457 ± 0.03 |

| Sequence | PBM E-score of 8-mer |
| --- | --- |
| GTGTATCA | -0.00951 ± 0.055 |
| ATAACAAA | -0.00818 ± 0.13 |
| CGATAAGC | 0.124 ± 0.049 |
| CAACGCTC | -0.0448 ± 0.0033 |
| ACAAGCTA | -0.0967 ± 0.014 |
| AGACACCC | 0.259 ± 0.023 |
| ACTTTTCT | 0.0687 ± 0.099 |
| AGTCGAGG | 0.0125 ± 0.11 |
| GATCACAC | 0.451 ± 0.014 |
| ACACTTCC | 0.428 ± 0.016 |
| AGGGTATG | -0.218 ± 0.032 |
| AAAACCTA | -0.209 ± 0.086 |
| GACCTCAC | 0.0743 ± 0.032 |
| CCATCTCG | -0.0242 ± 0.099 |
| ACACACCT | 0.445 ± 0.0069 |
| TCACCCGA | 0.0689 ± 0.025 |
| CTAGTGCA | 0.173 ± 0.0046 |
| AAGTGTCC | 0.281 ± 0.011 |
| GGTGTAAC | 0.363 ± 0.027 |
| GACACATA | 0.322 ± 0.038 |
| CTGCCAAC | 0.0539 ± 0.0096 |

— the supplement of paper PMC4166925
